Sampled rows, rich in hits. Any-hit rate of the full collection: about 5.9%.
GAA850 FXN act: frataxin GAA850 promoter activation; HEK293 lucGAA850 FXN promoter luciferase reporter, 24 h; percent of 10 µM SAHA response; actives 0.56% (n = 360,000); activation, % at 6 µM;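 active means activation above the average of all compounds screened plus 3 SD, cutoff fixed separately per campaign, cut at about 7.5% in these data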;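 further: 0% = DMSO wells and 100% = 10 µM SAHA wells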
HSP90 inh: HSP90 refolding inhibition in rabbit reticulocyte lysate; actives 0.91% (n = 290,000); luciferase refolding luminescence, 3 h; inhibition, % at 5.6 µM;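 active means inhibition above the screen-wide mean plus 3 SD, computed separately per campaign, cut at about 16% in these data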;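 further: 0% = DMSO wells and 100% = 60 µM geldanamycin wells; inhibitors lower the luminescence because luciferase stays unfolded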
HSF1 inhib: HSF1 inhibition | NIH3T3-HGL HSE-luciferase, MG132-induced, luminescence 8 h; stronger effect = lower value | actives 0.77% (n = 300,000) | AID 2098 | activity change, negative = inhibition, % at 7.5 µM (by protocol);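 active means more than half of replicate wells show activity change below -50%, luminescence cut by over half; inconclusive means some wells, but at most half, below -50%; inactive means no replicate well below -50%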;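 further: luciferase reports HSF-1 transcriptional activity via heat shock element; 0% = median of DMSO wells and -100% = zero luminescence signal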
HSF-1 act: increases HSF-1 driven luciferase reporter signal; activation, % at 9 µM; actives 1.7% (n = 300,000); NIH3T3-HGL HSF-1 luciferase reporter, MG132, 8 h; 100% = twice DMSO control signal; AID 504408;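 active means mean replicate activation of at least 50% with a set share of replicates each reaching 50%; inconclusive means only one of those two conditions met; inactive means mean below 50% and too few replicates reaching it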;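 further: 0% = median of the neutral control wells and 100% = twice that signal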
NR0B1 inh: inhibits human nuclear receptor DAX1 | HEK293 Gal4-DAX1 luciferase reporter, luminescence | inhibition, % at 6.75 µM | actives 0.99% (n = 340,000) | AID 504766;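 active means inhibition above the mean over all tested compounds plus 3 SD, cut at about 4.2% in these data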;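 further: 0% = DAX1-transfected cells with DMSO and 100% = empty-vector control cells with DMSO; inhibition shows as a rise in luminescence from relieved DAX1 repression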
Target sequence (P51843 207-470 limits assumed): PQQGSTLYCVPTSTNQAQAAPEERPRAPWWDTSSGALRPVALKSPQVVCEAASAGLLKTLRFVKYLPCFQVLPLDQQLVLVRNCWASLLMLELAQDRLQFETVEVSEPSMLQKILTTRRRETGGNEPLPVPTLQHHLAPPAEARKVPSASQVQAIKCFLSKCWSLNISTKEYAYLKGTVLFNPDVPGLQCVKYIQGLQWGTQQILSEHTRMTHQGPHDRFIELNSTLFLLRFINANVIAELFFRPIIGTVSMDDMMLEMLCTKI
AHR activator: human AHR activation | P35869 | AHR-responsive luciferase reporter cells, luminescence | activation, % at 5 µM | actives 2.5% (n = 320,000); in the data active means activation above about 47%;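 further: 0% = vehicle wells and 100% = reference agonist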
* = called active by the depositor.

`COc1ccc(C(=O)OCC(=O)Nc2cc(C)on2)c(OC)c1OC` gave GAA850 FXN act 3.4, HSP90 inh 0.5, HSF1 inhib -0.3, HSF-1 act -1.3, NR0B1 inh -0.1 and AHR activator -0.5.
`O=C(Nc1nc2ccccc2[nH]1)c1ccc(Br)o1` gave GAA850 FXN act 0.3, HSP90 inh 7.2, HSF1 inhib 11.7, HSF-1 act 40.7, NR0B1 inh 1.8 and AHR activator 19.0.
CCc1nc2c(OCc3ccc(C#N)cc3)cccn2c1N(C)C(=O)c1ccco1 was read as GAA850 FXN act -1.6.
`COc1ccc(-c2cc(CS(=O)(=O)c3ccccc3)on2)cc1` gave GAA850 FXN act 2.5, HSP90 inh 1.9, HSF1 inhib 18.9, HSF-1 act 63.7*, NR0B1 inh 4.5* and AHR activator 8.1.
Screening COc1cc2c(cc1NC(=O)C(C)Sc1nc3ccccc3n1C)oc1ccccc12 (stereo unspecified) returned GAA850 FXN act 3.2, HSP90 inh 1.3, HSF1 inhib -3.8, HSF-1 act 0.2, NR0B1 inh -0.7 and AHR activator 15.2.
For CSc1c(C#N)c(N)nc2sc(C(=O)c3ccccc3)c(N)c12 the results were GAA850 FXN act 4.0, HSP90 inh -0.1, HSF1 inhib 81.2, HSF-1 act 115.8*, NR0B1 inh -2.4 and AHR activator 10.4.
For O=c1nc(/C=C/c2ccc(O)c(O)c2)oc2ccccc12 the results were GAA850 FXN act 3.9, HSP90 inh 0.6, HSF1 inhib 18.8, HSF-1 act 27.8 and NR0B1 inh 4.8*.
For CC(C)CC(=O)Nc1ccc2c(c1)oc1ccccc12 the results were GAA850 FXN act 3.7, HSP90 inh -0.7, HSF1 inhib 32.3, HSF-1 act 61.7*, NR0B1 inh 2.9 and AHR activator 22.2.
Cn1c(-c2ccccc2)cc2onc(-c3ccccc3)c2c1=O was read as GAA850 FXN act -6.2, NR0B1 inh 1.9 and AHR activator -10.4.
For Cc1ccc2c(c1)C(c1ccncc1)=NNC(c1ccccc1)=N2 the results were GAA850 FXN act 1.9, HSP90 inh 3.4, NR0B1 inh -0.2 and AHR activator -0.1.
Clc1ccc(N2COC3c4cccc5cccc(c45)C32)cc1 (stereo unspecified) was read as GAA850 FXN act 0.5, HSP90 inh -3.8, HSF1 inhib 12.9, HSF-1 act 11.2, NR0B1 inh -0.1 and AHR activator 60.1*.
Screening Cc1ccc(C)c(Nc2ncccc2C(=O)NCc2cccs2)c1 returned GAA850 FXN act 3.1, HSP90 inh 0.0, HSF1 inhib 23.5, HSF-1 act 55.3*, NR0B1 inh 0.1 and AHR activator 5.6.
Screening COC(=O)CNc1c(-c2ccccn2)nc2ccc(Br)cn12 returned GAA850 FXN act 1.2, HSP90 inh -4.1, HSF1 inhib 27.6, HSF-1 act 63.9*, NR0B1 inh 1.4 and AHR activator 61.9*.
C#CCNC(=O)c1ccc2sc([C@H]3C[C@H](O)[C@@H](CO)O3)nc2c1 was read as GAA850 FXN act 2.9.
`Cc1c(Cc2ccccc2)c(=O)oc2cc(OC(C)C(=O)NCC3CCC(C(=O)O)CC3)c(Cl)cc12` (stereo unspecified) gave GAA850 FXN act 0.0, HSP90 inh -2.6, HSF1 inhib -6.7, HSF-1 act -0.1, NR0B1 inh 4.6* and AHR activator -0.5.
Screening O=C(/C=C/c1ccc([N+](=O)[O-])cc1)NCc1cccnc1 returned GAA850 FXN act 1.4, HSP90 inh -2.2, HSF1 inhib 2.6, HSF-1 act 17.1, NR0B1 inh 0.5 and AHR activator 28.0.
For S=C(N/N=C/c1cccs1)NC1CC2CCC1C2 (stereo unspecified) the results were GAA850 FXN act 3.1, HSP90 inh -3.1, HSF1 inhib 29.9, HSF-1 act 64.4* and AHR activator 7.1.
Cc1cc(NS(=O)(=O)c2ccc(NC(=O)/C=C/c3ccc(C)o3)cc2)nc(C)n1 was read as GAA850 FXN act 0.0, HSP90 inh 0.3, HSF1 inhib 0.8, HSF-1 act -4.4, NR0B1 inh 4.6* and AHR activator 2.0.
For COc1cccc2cc(C(=O)OCC(=O)N3CC(C)OC(C)C3)c(=O)oc12 (stereo unspecified) the results were GAA850 FXN act 1.7, NR0B1 inh 5.5* and AHR activator 9.7.
Screening O=C1C(=Cc2ccco2)C(=O)c2ccccc21 returned GAA850 FXN act 4.3, HSP90 inh 0.4, HSF1 inhib 6.5, HSF-1 act 15.5, NR0B1 inh 1.5 and AHR activator 14.8.
Screening Clc1ccc(-c2nnc(-c3ccccc3)c(-c3ccccc3)n2)cc1 returned GAA850 FXN act 1.4, HSP90 inh 1.2, HSF1 inhib -6.2, HSF-1 act 8.9, NR0B1 inh 0.3 and AHR activator 0.2.
C[C@@H]1CN([C@@H](C)CO)C(=O)c2cc(NC(=O)Nc3ccccc3)ccc2O[C@@H](C)CCCCO[C@H]1CN(C)C(=O)Nc1ccc(C(F)(F)F)cc1 was read as GAA850 FXN act -0.5 and NR0B1 inh -0.8.
`Cc1cc(C)nc(N/N=C/c2ccccc2)n1` gave GAA850 FXN act 1.2, HSP90 inh -1.9, HSF1 inhib 3.3, HSF-1 act 8.0, NR0B1 inh 0.1 and AHR activator 4.4.
Screening Nc1ncnc(Nc2c(F)cccc2F)n1 returned GAA850 FXN act 1.4, HSP90 inh 2.7, HSF1 inhib 0.5, HSF-1 act -12.0, NR0B1 inh -0.7 and AHR activator 0.6.
Screening CSc1ncc(C(=O)Nc2cc(C)ccc2C)c(C)n1 returned GAA850 FXN act 0.5, HSP90 inh -0.8, HSF1 inhib -0.8, HSF-1 act -14.8 and NR0B1 inh 0.2.
For Cc1ccc(NC2=C/C(=N\S(=O)(=O)c3cccs3)c3ccccc3C2=O)c(C)c1 the results were GAA850 FXN act -14.1, HSP90 inh 26.4*, HSF1 inhib -95.3*, HSF-1 act -95.3, NR0B1 inh -6.0 and AHR activator 12.9.
Cc1cc(C(=O)CN2C(=O)c3ccccc3C2=O)c(C)n1Cc1cccs1 was read as GAA850 FXN act -5.9, HSP90 inh 1.6, HSF1 inhib 8.3, HSF-1 act 27.2, NR0B1 inh -0.1 and AHR activator -0.3.
Screening Cc1cc(C)nc(N/N=C/c2c[nH]c3ccccc23)n1 returned GAA850 FXN act 5.4, HSP90 inh -1.5, HSF1 inhib -4.3, HSF-1 act 7.9, NR0B1 inh 0.6 and AHR activator 24.1.
CCc1ccc(C(=O)NC(CCSC)C(=O)OC)cc1 (stereo unspecified) was read as GAA850 FXN act 1.6, HSP90 inh 0.7, HSF1 inhib -80.5*, HSF-1 act -84.5, NR0B1 inh 0.8 and AHR activator 1.4.

Bioassay records: PubChem, several laboratories
